Set-up in all cases: scale not given: direction of the effect not stated beside the values
In assay [1] the target is Protein translocase subunit SecA (Escherichia coli (strain K12)) (UniProt P10408). In words: Assay to Identify E. coli SecA ATPase Inhibitors. The assay is classed as functional. Particulars: 30 µM.
For assay [2], the target named is T1, Ubiquitin-activating enzyme e1, putative (Leishmania donovani (strain BPK282A1)) (UniProt E9BSI1).
T1 sequence (whole entry): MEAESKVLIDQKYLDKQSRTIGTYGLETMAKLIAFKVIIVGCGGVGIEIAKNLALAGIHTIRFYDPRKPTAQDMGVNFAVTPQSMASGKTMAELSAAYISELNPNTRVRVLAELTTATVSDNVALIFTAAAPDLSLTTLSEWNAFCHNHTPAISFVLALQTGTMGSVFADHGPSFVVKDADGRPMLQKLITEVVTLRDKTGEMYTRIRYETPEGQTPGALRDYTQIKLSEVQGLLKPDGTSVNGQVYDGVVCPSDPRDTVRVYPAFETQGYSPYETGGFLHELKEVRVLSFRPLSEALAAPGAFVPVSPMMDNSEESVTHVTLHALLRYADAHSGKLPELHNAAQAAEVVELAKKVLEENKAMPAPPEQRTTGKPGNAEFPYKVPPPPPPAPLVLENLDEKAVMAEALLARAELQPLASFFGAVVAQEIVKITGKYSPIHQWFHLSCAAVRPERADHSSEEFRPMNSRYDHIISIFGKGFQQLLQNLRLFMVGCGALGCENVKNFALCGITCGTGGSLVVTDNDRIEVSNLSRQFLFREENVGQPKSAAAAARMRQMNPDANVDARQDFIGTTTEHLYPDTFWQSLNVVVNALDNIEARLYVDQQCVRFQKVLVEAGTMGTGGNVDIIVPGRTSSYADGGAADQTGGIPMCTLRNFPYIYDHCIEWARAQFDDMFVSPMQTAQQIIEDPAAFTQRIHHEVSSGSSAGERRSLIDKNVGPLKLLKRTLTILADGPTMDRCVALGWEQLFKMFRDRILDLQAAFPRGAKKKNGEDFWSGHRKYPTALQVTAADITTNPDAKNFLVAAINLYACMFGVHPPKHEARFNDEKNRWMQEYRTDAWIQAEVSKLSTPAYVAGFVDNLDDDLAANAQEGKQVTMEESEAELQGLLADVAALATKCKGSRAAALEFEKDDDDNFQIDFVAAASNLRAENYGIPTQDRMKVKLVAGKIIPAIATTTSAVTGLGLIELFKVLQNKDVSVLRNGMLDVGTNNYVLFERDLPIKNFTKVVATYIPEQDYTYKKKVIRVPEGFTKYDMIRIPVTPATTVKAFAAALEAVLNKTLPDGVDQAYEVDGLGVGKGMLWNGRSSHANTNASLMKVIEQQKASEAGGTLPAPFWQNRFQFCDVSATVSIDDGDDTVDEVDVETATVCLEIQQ
In words: Leishmania donovani Ubiquitin Activating Enzyme (LdE1). The format is functional. The following applies: 30 µM.

For assay [3], the target named is AMP-activated protein kinase, AMPK (Homo sapiens) (UniProt P54646+O43741+P54619+Q9UGJ0+Q9Y478+Q13131+Q9UGI9). The experiment in a line: AMP-dependent Kinase enzyme assay. An in vitro enzyme assay that detects ADP turnover that is directly proportional to AMPK activity. This uses naive AMPK that is activated during the assay with MK-8722. The format is functional. The following applies: 30 µM.

In assay [4] the target is Sialic acid-binding Ig-like lectin 9 (Homo sapiens) (UniProt Q9Y336). The experiment in a line: Hs-Siglec9 ALPHAscreen SOP 20170721. Particulars: 10 µM. A general note: Bead proximity is the source of the signal in Alpha formats.
Chain of Sialic acid-binding Ig-like lectin 9 (Homo sapiens) (Q9Y336 whole entry): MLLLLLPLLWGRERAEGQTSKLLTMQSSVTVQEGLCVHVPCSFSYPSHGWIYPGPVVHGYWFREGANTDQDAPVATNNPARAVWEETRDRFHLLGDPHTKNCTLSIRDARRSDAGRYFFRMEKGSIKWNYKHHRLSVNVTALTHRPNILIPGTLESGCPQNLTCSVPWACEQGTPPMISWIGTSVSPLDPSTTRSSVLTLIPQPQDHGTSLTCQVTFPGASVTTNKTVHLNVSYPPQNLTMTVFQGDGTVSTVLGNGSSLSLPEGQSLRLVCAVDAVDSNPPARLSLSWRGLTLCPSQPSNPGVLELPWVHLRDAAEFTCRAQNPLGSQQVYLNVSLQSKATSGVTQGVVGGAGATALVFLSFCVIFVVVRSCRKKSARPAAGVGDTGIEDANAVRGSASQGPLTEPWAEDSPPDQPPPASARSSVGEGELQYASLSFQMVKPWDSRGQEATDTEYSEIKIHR
In assay [5] the test system is Trypanosoma cruzi. The experiment in a line: Trypanosoma cruzi phosphomannomutase and mannose-1-phosphate guanylyltransferase assay. The format is functional. The following applies: 10 µM.
Assay [6] has as its target T2, Arginase-2, mitochondrial (Homo sapiens) (UniProt P78540).
T2 sequence (whole entry): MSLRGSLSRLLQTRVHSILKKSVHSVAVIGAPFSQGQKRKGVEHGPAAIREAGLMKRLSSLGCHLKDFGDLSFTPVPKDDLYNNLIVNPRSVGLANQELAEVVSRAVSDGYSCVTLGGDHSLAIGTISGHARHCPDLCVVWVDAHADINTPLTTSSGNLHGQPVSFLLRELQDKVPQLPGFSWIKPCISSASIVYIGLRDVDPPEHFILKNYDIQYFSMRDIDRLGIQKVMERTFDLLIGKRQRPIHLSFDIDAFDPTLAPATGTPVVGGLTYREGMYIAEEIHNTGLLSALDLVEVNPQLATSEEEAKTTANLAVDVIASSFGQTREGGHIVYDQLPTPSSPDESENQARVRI
In words: in vitro enzyme assay to detect the production of urea directly proportional to the activity of Arginase II. Further: in the data most compounds retested in dose-response had high values. The assay is classed as functional. The following applies: 33.3 µM.

For assay [7], the target named is T3, Proteasome subunit beta (Trypanosoma cruzi) (UniProt O96673).
T3 sequence (whole entry): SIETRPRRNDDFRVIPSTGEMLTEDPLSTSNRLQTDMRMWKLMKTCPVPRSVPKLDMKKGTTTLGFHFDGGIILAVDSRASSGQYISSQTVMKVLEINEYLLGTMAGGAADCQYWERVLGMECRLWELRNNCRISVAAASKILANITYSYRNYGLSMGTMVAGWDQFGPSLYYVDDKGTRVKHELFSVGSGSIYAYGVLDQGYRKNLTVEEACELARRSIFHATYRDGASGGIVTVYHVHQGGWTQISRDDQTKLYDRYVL
In words: Trypanosoma cruzi proteasome chymotrypsin-like activity (TcProtChymo) assay. Further: in the data most compounds retested in dose-response had high values. The format is functional. Particulars: 9.37 µM.

Assay [8] is filed under the species Homo sapiens. In words: To identify inhibition of the IFN signalling (Jak-Stat) pathway via expression of an eGFP reporter gene under the control of an IFN-stimulated response element (ISRE) containing MxA promoter. The format is functional. The following applies: 30 µM. On the technique in general: Reporter assays use an easily measured gene product as a stand-in for the process of interest.

Assay [9] addresses T4, Tyrosyl-tRNA synthetase, putative (Trypanosoma cruzi (strain CL Brener)) (UniProt Q4DSP6).
T4 sequence (whole entry): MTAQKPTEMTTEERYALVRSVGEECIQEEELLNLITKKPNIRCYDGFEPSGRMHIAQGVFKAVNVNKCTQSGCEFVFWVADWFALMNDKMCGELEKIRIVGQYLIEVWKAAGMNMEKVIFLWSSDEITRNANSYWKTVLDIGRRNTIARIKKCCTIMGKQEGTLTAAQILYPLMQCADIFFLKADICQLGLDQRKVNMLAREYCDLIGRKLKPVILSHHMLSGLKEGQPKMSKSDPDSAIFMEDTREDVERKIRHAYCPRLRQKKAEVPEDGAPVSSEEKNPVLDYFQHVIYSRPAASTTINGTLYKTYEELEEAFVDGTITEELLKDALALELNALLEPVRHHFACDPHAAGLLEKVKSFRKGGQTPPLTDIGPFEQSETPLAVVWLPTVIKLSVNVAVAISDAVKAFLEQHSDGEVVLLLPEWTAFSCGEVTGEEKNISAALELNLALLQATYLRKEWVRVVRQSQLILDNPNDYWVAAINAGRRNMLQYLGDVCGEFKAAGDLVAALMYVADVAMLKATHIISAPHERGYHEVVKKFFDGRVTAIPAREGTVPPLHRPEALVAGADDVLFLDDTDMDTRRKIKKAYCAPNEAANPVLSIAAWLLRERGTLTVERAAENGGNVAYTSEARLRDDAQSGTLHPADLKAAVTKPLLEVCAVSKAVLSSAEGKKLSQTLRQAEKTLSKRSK
In words: Trypanosoma cruzi tyrosyl tRNA synthetase (TcYRS) _High Tyrosine SOP. Further: in the data most compounds retested in dose-response had high values. Particulars: 30 µM. The format is functional.

Assay [10] concerns the target T4, Tyrosyl-tRNA synthetase, putative (Trypanosoma cruzi (strain CL Brener)). The experiment in a line: Trypanosoma cruzi tyrosyl tRNA synthetase (TcYRS) SOP. The assay is classed as functional. Particulars: 30 µM.
The target of assay [11] is Chromo domain-containing protein 1 (Saccharomyces cerevisiae (strain ATCC 204508 / S288c) (Baker's yeast)) (UniProt P32657). In words: ScCHD-1 Enzyme Inhibition Assay. Further: in the data most compounds retested in dose-response had high values. Particulars: 30 µM. The format is functional.
Chain of Chromo domain-containing protein 1 (Saccharomyces cerevisiae (strain ATCC 204508 / S288c) (Baker's yeast)) (P32657 whole entry, the tested form may be a part): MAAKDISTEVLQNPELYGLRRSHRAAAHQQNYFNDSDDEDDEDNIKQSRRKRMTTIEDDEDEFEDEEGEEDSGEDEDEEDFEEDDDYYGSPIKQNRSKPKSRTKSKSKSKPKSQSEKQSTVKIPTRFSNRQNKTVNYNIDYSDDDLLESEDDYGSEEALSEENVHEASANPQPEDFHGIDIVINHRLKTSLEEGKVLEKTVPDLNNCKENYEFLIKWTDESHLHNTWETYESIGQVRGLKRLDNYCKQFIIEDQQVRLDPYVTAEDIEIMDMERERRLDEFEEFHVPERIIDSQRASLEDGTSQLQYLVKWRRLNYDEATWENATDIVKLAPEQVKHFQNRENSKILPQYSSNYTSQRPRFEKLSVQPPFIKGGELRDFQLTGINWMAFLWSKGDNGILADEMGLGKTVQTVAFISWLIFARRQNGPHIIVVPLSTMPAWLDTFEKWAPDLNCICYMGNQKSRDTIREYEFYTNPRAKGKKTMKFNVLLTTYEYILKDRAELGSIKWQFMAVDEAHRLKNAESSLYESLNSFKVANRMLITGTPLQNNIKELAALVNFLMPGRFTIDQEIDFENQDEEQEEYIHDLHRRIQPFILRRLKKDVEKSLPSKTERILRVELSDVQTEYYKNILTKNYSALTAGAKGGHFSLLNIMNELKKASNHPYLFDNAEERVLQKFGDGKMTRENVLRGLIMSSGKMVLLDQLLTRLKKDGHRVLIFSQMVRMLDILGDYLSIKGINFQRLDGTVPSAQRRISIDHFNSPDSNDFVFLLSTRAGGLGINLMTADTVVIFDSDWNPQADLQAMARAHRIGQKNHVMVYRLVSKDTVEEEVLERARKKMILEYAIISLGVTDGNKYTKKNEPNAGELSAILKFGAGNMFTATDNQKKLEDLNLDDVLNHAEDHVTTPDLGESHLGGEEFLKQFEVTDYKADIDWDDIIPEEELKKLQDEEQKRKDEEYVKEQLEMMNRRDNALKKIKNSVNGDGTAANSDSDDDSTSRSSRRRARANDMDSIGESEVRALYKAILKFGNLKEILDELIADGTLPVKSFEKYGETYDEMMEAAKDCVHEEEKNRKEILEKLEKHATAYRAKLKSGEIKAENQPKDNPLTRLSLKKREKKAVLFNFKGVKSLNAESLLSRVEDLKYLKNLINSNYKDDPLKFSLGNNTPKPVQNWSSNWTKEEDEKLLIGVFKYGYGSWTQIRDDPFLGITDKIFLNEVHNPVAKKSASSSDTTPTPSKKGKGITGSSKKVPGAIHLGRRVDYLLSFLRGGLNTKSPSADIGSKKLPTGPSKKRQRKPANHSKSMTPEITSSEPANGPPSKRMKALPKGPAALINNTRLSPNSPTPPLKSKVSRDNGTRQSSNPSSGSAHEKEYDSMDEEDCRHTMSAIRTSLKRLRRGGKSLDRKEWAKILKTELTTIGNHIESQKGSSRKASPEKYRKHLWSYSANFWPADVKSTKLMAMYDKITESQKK

For some assays here: Entries with a potency or affinity are not part of this list.

Chain of Protein translocase subunit SecA (Escherichia coli (strain K12)) (P10408 whole entry): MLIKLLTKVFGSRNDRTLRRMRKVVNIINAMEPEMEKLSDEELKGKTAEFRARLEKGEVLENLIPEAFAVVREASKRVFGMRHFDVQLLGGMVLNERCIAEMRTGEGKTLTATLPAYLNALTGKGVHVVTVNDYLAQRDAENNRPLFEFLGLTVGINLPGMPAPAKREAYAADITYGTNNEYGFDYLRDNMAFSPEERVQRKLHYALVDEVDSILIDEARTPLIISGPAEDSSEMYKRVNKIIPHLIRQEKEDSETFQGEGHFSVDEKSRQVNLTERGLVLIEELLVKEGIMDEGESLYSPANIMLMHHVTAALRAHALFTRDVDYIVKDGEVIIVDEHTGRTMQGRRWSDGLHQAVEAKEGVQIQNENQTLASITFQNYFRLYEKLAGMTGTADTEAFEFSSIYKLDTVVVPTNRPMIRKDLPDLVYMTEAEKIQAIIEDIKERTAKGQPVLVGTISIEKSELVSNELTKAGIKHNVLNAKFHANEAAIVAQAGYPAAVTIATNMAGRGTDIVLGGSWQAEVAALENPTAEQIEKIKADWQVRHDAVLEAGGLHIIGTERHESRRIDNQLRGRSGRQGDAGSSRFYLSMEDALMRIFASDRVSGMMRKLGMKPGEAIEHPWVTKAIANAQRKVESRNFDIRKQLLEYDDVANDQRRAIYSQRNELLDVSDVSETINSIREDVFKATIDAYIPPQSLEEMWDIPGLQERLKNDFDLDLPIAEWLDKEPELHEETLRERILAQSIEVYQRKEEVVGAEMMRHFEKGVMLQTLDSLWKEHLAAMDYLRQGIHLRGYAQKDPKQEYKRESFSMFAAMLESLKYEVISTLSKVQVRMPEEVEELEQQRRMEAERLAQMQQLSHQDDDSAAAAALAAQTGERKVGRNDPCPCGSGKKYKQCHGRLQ

Turning to `COC(=O)CCN1CCCC1c1cccc2c1OCCO2` (stereo not given), the Percent Effect in assay [1] is -3.03%; in [2], -2.67%; in [3] it was -0.184%; in assay [4], 36%; in [5] it was -0.682%; in assay [6] it was -2.6%. Further, the Percent Effect in assay [7] is -1.92%; in assay [8], 5.8%; in assay [9], 3.83%; in [10] it was 3.7%; in assay [11] it was 3.53%.

On to `COCCc1noc(CN(C)C(=O)c2cccc(N3CCCC3=O)c2)n1`, for which the Percent Effect in assay [1] was -2.59%; in assay [2], -2.53%; in assay [3], 0.707%; in assay [4], 3.91%; in [5] it was -1.23%; in [6], -0.38%. Moreover, the Percent Effect in [7] is -0.246%; in assay [8] it was -3.22%; in assay [9], -0.493%; in assay [10] it was -3.8%; in assay [11] it was -1.74%.

Regarding `O=C(Nc1ccc(N2CCCC2)nc1)N1CCc2sccc2C1`, the Percent Effect is -5.59% in [1]; 2.7% in assay [2]; 0.616% in [3]; 0.939% in assay [4]; -8.59% in assay [5]; -0.833% in [6]. Moreover, the Percent Effect in assay [7] was 22.1%; in [8], 7.44%; in [9], 13.9%; in assay [10], 13.4%; in [11], 1.64%.

As for `O=C1CCSCC(C(=O)N2CCN(C3CCCCC3)CC2)N1` (stereo not given), the Percent Effect in assay [1] was -2.82%; in assay [2], 0%; in [3], -2.68%; in assay [4] it was -4.3%; in assay [5], 0.979%; in [6], 3.64%. In addition, the Percent Effect in [7] is 2.48%; in assay [8], -1.47%; in [9], 5.38%; in [10], 12.5%; in assay [11], -0.805%.

For `CC(=O)Nc1nc(CN2CCCC2Cn2cc(C)cn2)cs1` (stereo not given), the Percent Effect was 0.188% in assay [1]; 13% in [2]; 1.99% in [3]; -21.8% in [4]; 1.08% in [5]; -6.53% in [6]. Also, the Percent Effect in assay [7] was 21.9%; in [8], 4.62%; in assay [9], 9.52%; in [10], 25.9%; in assay [11], -28.6%.

As for `Fc1ccc(CN2CCCC2Cn2cccn2)c2ncccc12` (stereo not given), the Percent Effect in assay [1] was -3.18%; in assay [2], -16.2%; in assay [3], -9.76%; in assay [4], 11.6%; in assay [5], -2.51%; in assay [6], -0.185%. Besides, the Percent Effect in [7] was 3.41%; in assay [8], -3.85%; in assay [9], 11.9%; in [10], 11%; in assay [11], 7.89%.

For the compound `CCc1nc(CN2CCCC(NCc3nc4cccnc4[nH]3)C2)no1` (stereo not given), the Percent Effect is -0.119% in assay [1]; 20.2% in assay [2]; -9.6% in assay [3]; -10.5% in assay [4]; 2.36% in assay [5]; 0% in assay [6]. In addition, the Percent Effect in assay [7] is 5.98%; in assay [8], 11.5%; in assay [9] it was 10.3%; in assay [10], 16.5%; in assay [11], -8.46%.

Consider `Cc1nc(C)n(CC2CCCN2CC(=O)NCCc2ccccc2)n1` (stereo not given), for which the Percent Effect came out at 0.351% in [1]; 0% in [2]; 2.9% in assay [3]; 4.24% in assay [4]; 1.37% in assay [5]; 1.36% in assay [6]. Besides, the Percent Effect in [7] was 12.4%; in assay [8] it was -18.8%; in [9], 1.07%; in assay [10], 2.5%; in assay [11], -5.02%.

Turning to `CC(C)Cc1noc(CN2CCC(NC(=O)c3cccs3)CC2)n1`, the Percent Effect in [1] is -4.22%; in assay [2], 15.6%; in [3] it was 5.36%; in assay [4], 8.56%; in assay [5] it was 3.64%; in assay [6], -8.28%. Moreover, the Percent Effect is 19% in [7]; 3.93% in assay [8]; 6.45% in assay [9]; 16.1% in assay [10]; -6.14% in assay [11].

For `Cc1nc(N2CCN(C(=O)C3CC3)CC2)c2c(n1)c(C)nn2C`, the Percent Effect was -1.08% in assay [1]; 6.67% in assay [2]; 0.162% in [3]; 0.614% in [4]; 3.73% in [5]; -4.75% in assay [6]. Besides, the Percent Effect in [7] is 10.2%; in assay [8], 18.7%; in assay [9] it was 6.35%; in assay [10] it was 12.8%; in assay [11] it was -11.8%.

Values taken from ChEMBL document CHEMBL3988442, “University of Dundee, Small-Polar-MMV Screening Library” (2021).
